Laboratory results published in PubChem BioAssay (NCI).
Compounds without any hit were thinned out: in the full panel of roughly 79,000, 15% have a hit. Values without a mark were called inactive. Activity calls are given as the source filed them. No stated cut-off is given here; in the data, active means growth inhibition above about 70%; inactive means the rest.

Key:
[1] = NCI Yeast Anticancer Drug Screen. Data for the rad50 strain (AID 155);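 further: 0% = growth of vehicle-only cultures of the same strain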; conditions: S. cerevisiae rad50 strain growth inhibition, stronger effect = higher value
Procedure, shortened: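 Growth of the mutant yeast was measured after compound exposure and referenced to vehicle-treated cultures.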

[2] = NCI Yeast Anticancer Drug Screen. Data for the mec2-1 strain (AID 157); conditions: S. cerevisiae mec2-1 strain, stronger effect = higher value
Procedure, shortened: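 Test agents were screened against the mec2-1 yeast strain, with defined DNA repair or cell cycle alteration. Growth was scored as inhibition against vehicle-only controls.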

[3] = NCI Yeast Anticancer Drug Screen. Data for the sgs1 mgt1 strain (AID 161);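 further: 0% = growth of cultures given vehicle only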; conditions: S. cerevisiae sgs1 mgt1 strain, stronger effect = higher value
Procedure, shortened: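 Mutant yeast exposed to compound; growth scored against vehicle-only wells.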

[4] = NCI Yeast Anticancer Drug Screen. Data for the cln2 rad14 strain (AID 165);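 further: 0% = growth equal to vehicle treated cultures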; conditions: S. cerevisiae cln2 rad14 strain, stronger effect = higher value
Procedure, shortened: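 Growth of compound-exposed yeast (cln2 rad14 genotype) measured and expressed as inhibition relative to vehicle.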

[5] = NCI Yeast Anticancer Drug Screen. Data for the bub3 strain (AID 167); conditions: S. cerevisiae bub3 mutant strain, stronger effect = higher value
Procedure, shortened: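 Whole-cell yeast assay. The mutant strain was incubated with compounds, and growth inhibition was determined by comparison with vehicle-treated cells.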

[6] = NCI Yeast Anticancer Drug Screen. Data for the mlh1 rad18 strain (AID 175); conditions: S. cerevisiae mlh1 rad18 strain growth inhibition, stronger effect = higher value
Procedure, shortened: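 In this whole-cell yeast screen, a strain with altered DNA damage repair is challenged with compound, and its growth is measured against matched vehicle-treated controls.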

[7] = at 5.0 µM (retest, dose inferred, filed as 0.5)
[8] = at 50.0 µM (retest, dose inferred, filed as 5.0)

Row | SMILES | growth inhibition [1, 7] [%] | growth inhibition [1, 8] | growth inhibition ([1]; at 50.0 µM) | growth inhibition [2, 7] [%] | growth inhibition [2, 8] | growth inhibition ([2]; at 50.0 µM) | growth inhibition [3, 7] [%] | growth inhibition [3, 8] | growth inhibition ([3]; at 50.0 µM) | growth inhibition [4, 7] [%] | growth inhibition [4, 8] | growth inhibition ([4]; at 50.0 µM) | growth inhibition [5, 7] [%] | growth inhibition [5, 8] | growth inhibition ([5]; at 50.0 µM) | growth inhibition [6, 7] [%] | growth inhibition [6, 8] | growth inhibition ([6]; at 50.0 µM)
1 | COc1ccc(C(=O)OC(=O)c2ccc(OC)cc2)cc1 | 5 | 9% | 71.4% (active) | -6 | 7% | 18.1% | 2 | -70% | 22.1% | 4 | -4% | 6.05% | -1 | 8% | 28.1% | -10 | 16% | 74.4% (active)
2 | COc1cccc(CCCNC(=O)Cc2ccccc2CO)c1 | 12 | 14% | 34.2% | 9 | 5% | -55.1% | 9 | 12% | -13.8% | 1 | 5% | 7.7% | 11 | 14% | -12.2% | 13 | 10% | -46.8%
3 | Cc1c(NC(=O)CCl)c(=O)oc2c(C)c3occc(=O)c3cc12 | 59 | 97% (active) | 96.8% (active) | 16 | 93% (active) | 83.8% (active) | 7 | 89% (active) | 90.8% (active) | 10 | 85% (active) | 29.3% | 10 | 91% (active) | 79.2% (active) | 13 | 94% (active) | 92% (active)
4 | O=C1CN=C(c2ccccc2)N(c2ccccc2)N1 | -1 | 96% (active) | 94% (active) | -6 | 97% (active) | 96.5% (active) | -15 | 96% (active) | 94.5% (active) | 2 | 93% (active) | 85% (active) | 8 | 97% (active) | 94.7% (active) | -1 | 94% (active) | 94.4% (active)
5 | BrCN(CBr)c1ccc2c(c1)Cc1cc(Br)ccc1-2 | 4 | -4% | 70.4% (active) | -3 | -4% | 28.4% | 1 | 1% | 64.8% | 7 | 11% | -1.35% | 1 | -2% | 25.8% | 3 | -7% | 74.3% (active)
6 | COC12C=CC(CC1)C1=C2C(=O)c2nc(C)c(C)nc2C1=O (stereo unspecified) | -1 | 27% | 30.8% | 9 | 20% | 7.5% | -1 | 39% | 33.6% | 21 | 3% | 20.8% | 5 | 8% | 20.8% | 12 | 52% | 34.2%
7 | Cc1ccc(S(=O)(=O)CC2(Br)CCc3ccccc3C2=O)cc1 (stereo unspecified) | 39 | 71% (active) | 74.8% (active) | 31 | 15% | 62.5% | 40 | 74% (active) | 75.3% (active) | 1 | 18% | 38.6% | 12 | 60% | 42.5% | 23 | 48% | 54.8%
